Screens deposited in PubChem BioAssay by National Center for Advancing Translational Sciences (NCATS).
Only a selection was taken, and hits are over-represented in it overall.
Giardia FBPA inh: blocks Giardia fructose-bisphosphate aldolase activity; A8B2U2; purified Giardia FBPA; Potency, µM (top dose mostly 59.6 µM), actives largely listed as inhibitors; actives 0.71% (n = 290,000); AID 2451; also: nearly all actives have a fitted effect of over 55% in size
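Giardia FBPA (40 nM reagent) was preincubated 10 min at RT with compound (up to 57.5 uM final), then substrate plus GAPDH/TPI/NAD/arsenate coupling system with diaphorase/resazurin was added; resorufin fluorescence (525/598 nm) was read after 20 min.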
LmPK inhibitor: blocks Leishmania mexicana pyruvate kinase activity; purified LmPK, Kinase-Glo ATP luminescence, 1 h; Potency, µM (titrated, usually from 57.5 µM), usual class: inhibitors; actives 0.37% (n = 290,000)
Target sequence (Q27686 whole entry, looked up): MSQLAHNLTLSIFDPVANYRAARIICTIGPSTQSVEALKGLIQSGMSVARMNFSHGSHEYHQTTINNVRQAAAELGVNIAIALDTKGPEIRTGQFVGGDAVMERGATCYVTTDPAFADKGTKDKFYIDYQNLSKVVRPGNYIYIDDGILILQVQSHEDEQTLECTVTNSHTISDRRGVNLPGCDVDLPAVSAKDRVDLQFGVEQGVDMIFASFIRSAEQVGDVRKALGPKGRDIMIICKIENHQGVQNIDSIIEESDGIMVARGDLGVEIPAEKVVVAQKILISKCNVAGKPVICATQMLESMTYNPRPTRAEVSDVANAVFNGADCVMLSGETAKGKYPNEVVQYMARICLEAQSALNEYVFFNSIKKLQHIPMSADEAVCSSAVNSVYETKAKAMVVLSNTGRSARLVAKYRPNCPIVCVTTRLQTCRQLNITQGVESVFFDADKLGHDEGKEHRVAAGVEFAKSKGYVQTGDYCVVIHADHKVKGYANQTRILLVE
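qHTS format; LmPK 0.1 nM; substrates PEP 0.5 mM and ADP 0.1 mM. One-hour room-temperature incubation, then coupled luciferase luminescence; 0.5 nM enzyme wells mark activation.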
RE007 growth inh: less growth of the S. pombe RE007 Vpr strain; Potency, µM (series often up to 92.2 µM), hits mostly inhibitors; S. pombe RE007 Vpr strain, BacTiter-Glo ATP luminescence, 24 h; AID 651644; actives 0.21% (n = 360,000); active = well fitted falling curve with a large enough effect; inconclusive = small, poorly fitted or top-dose-only effect; inactive = no such curve, though single readings can be large or run the other way; also: nearly all actives have a fitted effect of over 50% in size
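Fission yeast RE007 carrying one integrated HIV-1 vpr copy, seeded at OD 0.01 in PMG+AL medium with 23 nL pinned compound. Grown 24 h at 30 degrees; viability read by BacTiter-Glo luminescence after 5 min.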
Shiga inhibitor: blocks Shiga toxin action in Vero cells; Vero cells, Shiga toxin protein synthesis inhibition reporter; inhibition, % at 38.7 µM; actives 9.2% (n = 290,000); AID 2315; in the data active = inhibition mostly above about 28%, no sharp cut-off; inactive = mostly below about 43%
Tb PYK inh: T. brucei pyruvate kinase inhibition; Q57TT1; TbPYK enzyme, Kinase-Glo Plus ATP luminescence, 45 min; Potency, µM (titrated, usually from 76.8 µM), actives largely listed as inhibitors; actives 0.12% (n = 410,000); also: nearly all actives have a fitted effect of over 50% in size
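Luminescent Kinase-Glo Plus end-point after 45 min room-temperature reaction of T. brucei pyruvate kinase started with 130 uM ADP (final). Buffer TEA 50 mM pH 7.2 with KCl, MgCl2, BSA, Tween-20; titration-based qHTS with fitted concentration-effect curves.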
Cycloheximide cs: affects cycloheximide protein synthesis inhibition readout, counter-screen; cell reporter, cycloheximide protein synthesis inhibition counterscreen; actives 12% (n = 300,000); AID 2314; max response, %; in the data active = max response mostly above about 13%, no sharp cut-off; inactive = mostly below about 14%; also: read at 38.3 µM for the half of the compounds with a filed dose
A number is an active result; . = inactive; ? = inconclusive; / = no result given; [ ] = another dose, or the depositor's remark. Unless noted, calls follow the shape of the dose curve; as a rule, active = well fitted curve in the direction sought with a large enough effect; inconclusive = small, poorly fitted or top-dose-only effect, or another doubt; inactive = no such curve, though single readings can be large; an effect the other way counts as inactive or inconclusive.

SMILES | Giardia FBPA inh | LmPK inhibitor | RE007 growth inh | Shiga inhibitor | Tb PYK inh | Cycloheximide cs
Cc1oc2ncn(CC(C)C)c(=O)c2c1C(=O)NCc1cccc(Cl)c1 | / | / | / | / | . | /
COc1ccc(S(=O)(=O)N2CCOc3ccccc32)cc1 | . | . | . | . | . | .
Fc1ccc(CNc2ncnc3onc(-c4ccc(F)cc4)c23)cc1 | / | / | / | / | . | /
c1ccc(SC23CCCCN(CCC2)[C@]32CO2)cc1 (some centres not stated) | / | / | . | / | . | /
O=C(COc1cc(Cl)c(Cl)cc1Cl)Nc1ccc([N+](=O)[O-])cc1Cl | . | . | . | . | . | .
Cc1cccc(CSc2cn(CC(=O)N3CCOCC3)c3ccccc23)c1 | . | . | . | 64 | . | 42
CCc1c(-c2n[nH]c(=S)n2Cc2ccccc2)csc1C | . | ? | . | . | ? | .
CN(C)CCCNc1cc(C(C)(C)C)nc2c(-c3ccc(Cl)cc3)cnn12 | . | . | . | 53 | . | 40
O=C1CCN(CCc2ccccc2)CCN1[C@H](CSc1ccccc1)c1ccccc1 | . | . | . | . | . | 15
CCOC(=O)Cc1cc(=O)n2[nH]c(-c3ccc(Cl)cc3)cc2n1 | . | . | . | . | . | .
CCCNC(=O)[C@H](Cc1c[nH]c2ccccc12)NC(=O)c1ccccc1Cl | . | . | . | . | . | 25
CCN(CC)CCOC(=O)c1ccc(NC(=O)c2cc3cccc(OC)c3oc2=O)cc1 | / | / | / | / | . | /
O=C(CSc1ccc(-c2nc3ccccc3[nH]2)cn1)N1CCN(C(=O)c2ccco2)CC1 | . | . | . | . | ? | .
O=C(Nc1ccon1)c1sc2cc(F)ccc2c1Cl | . | . | . | 75 | . | 33
CCOC(=O)N=S(N)(=O)c1ccccc1 (configuration not stated) | . | . | . | . | . | .
O=C(Nc1ccccc1C(F)(F)F)c1cc(-c2ccco2)on1 | . | . | . | 58 | . | .
COCCn1c(=O)c(-c2cccs2)nc2cnc(N3CCOCC3)nc21 | . | / | / | / | / | /
Oc1ccc(COCc2ccccc2)c2cccnc12 | . | . | ? | 147 | . | 68
CCOC(=O)c1c(NC(=O)COc2cccc(C)c2C)sc2c1CCC(CC)C2 (configuration not stated) | / | / | / | / | . | /
Nc1ccccc1SCc1ccccc1 | . | . | . | 89 | . | 72
CCOC(=O)c1c(NC(=O)c2cc(-c3ccc(OC)cc3)on2)sc(C)c1C | / | / | / | / | . | /
CC(=O)c1sc(NCc2ccc(C)cc2)nc1C | . | . | . | 103 | . | 43
C=CCN(c1ccc(C(=O)NCCc2ccccc2)cc1)S(C)(=O)=O | . | . | . | . | . | 40
O=C(Nc1nccs1)c1ccccc1[N+](=O)[O-] | . | . | . | . | . | .
CCOc1ccc(-n2c(=O)c3sc4ccccc4c3n(Cc3cccc(C)c3)c2=O)cc1 | / | / | / | / | . | /
SMILES | Giardia FBPA inh | LmPK inhibitor | RE007 growth inh | Shiga inhibitor | Tb PYK inh | Cycloheximide cs
Cc1cc(C(=O)N/N=C/c2c3ccccc3cc3ccccc23)n[nH]1 | . | . | . | . | . | .
CCc1ccc(CCC(=O)Nc2ccc(C)c(C)c2)o1 | . | . | . | 58 | . | 40
CC(/C=C/c1ccc2c(c1)OCO2)=N\NC(=O)c1cccc([N+](=O)[O-])c1 | . | . | . | . | . | 20
C[C@H]1C=C(C(=O)NC2CC2)O[C@@H](OCc2ccc(CO)cc2)C1 | . | . | . | . | . | 13
O=c1oc2ccc(F)cc2cc1-c1nc(-c2cccs2)no1 | / | / | / | / | . | /
Cc1ccoc1C(=O)NCCNc1ccc(Cl)cc1[N+](=O)[O-] | . | . | . | . | . | 14
Cn1c(N)c(C(=O)CSc2nnc(-c3c[nH]c4ccccc34)n2C2CC2)c(=O)[nH]c1=O | / | / | . | / | . | /
COc1ccc(-c2nn(-c3ccccc3)cc2/C=N/O)cc1 | . | . | . | . | . | .
Nc1nc(NCc2c(F)cccc2Cl)nn1-c1ccccc1 | . | . | . | 56 | . | 25
CSc1ccccc1NC(=O)c1ccccc1 | . | . | . | . | . | .
O=C(N/N=C/c1cc([N+](=O)[O-])ccc1Cl)c1cnccn1 | . | . | . | . | . | .
C/C(=N/NC(=O)c1ccc2c(c1)OCCO2)c1ccc([N+](=O)[O-])cc1 | . | . | . | 21 | . | 15
COc1ccc(C(=O)NC(=S)Nc2ccccc2F)cc1 | . | . | . | 67 | . | 56
O=C(Nc1ccc2nc(-c3ccco3)[nH]c2c1)c1cccs1 | . | . | . | 66 | . | 46
CC(C)(C)c1ccc(C(=O)NCCCNC(=O)c2ccco2)cc1 | . | . | . | . | . | .
N#CCSc1nc2c(cc1C#N)CCCC2 | . | . | . | . | . | 30
Cc1c(C(=O)Nc2ccc(F)cc2F)nnn1-c1ccccc1Br | / | / | / | / | . | /
Cc1ccc(NC(=O)C2CCN(S(=O)(=O)c3ccc4c(c3)NC(=O)C(C)S4)CC2)c(Cl)c1 (configuration not stated) | / | . | . | . | . | 16.1
Nc1[nH]n(-c2ccccc2)c(=O)c1N=Nc1ccc2c(c1)OCCO2 | . | . | . | 59 | . | 33
Clc1ccc(-c2nnc(SCc3ccon3)o2)c(Cl)c1 | . | ? | ? | 61 | . | 37
O=C(CCc1c[nH]c2ccccc12)N1CCN(S(=O)(=O)c2ccc(F)cc2)CC1 | / | / | . | / | . | /
O=C(COc1ccccc1Br)NC1CC1 | / | . | . | . | . | 14.7
COc1ccc(NC(C)=O)cc1S(=O)(=O)Nc1ccccc1C(=O)NCCc1ccccc1 | / | . | . | 89.4 | . | 43.9
CCc1cccc(C)c1NC(=O)COC(=O)CSCc1ccccc1 | / | / | . | / | . | /
Cc1cccc(-c2nc(C)c(CCNC(=O)C(=O)Nc3cccc(Cl)c3C)s2)c1 | / | / | / | / | . | /
SMILES | Giardia FBPA inh | LmPK inhibitor | RE007 growth inh | Shiga inhibitor | Tb PYK inh | Cycloheximide cs
Cc1[nH]c2ccccc2c1C(=O)/C=C/c1ccccc1 | . | . | . | 56 | . | 37
CN(C)c1ccc(NC(=O)COC(=O)CNC(=O)c2cccs2)cc1 | / | / | . | / | . | /
O=C(Cn1cnc2ccccc2c1=O)c1ccccc1 | . | . | . | 78.4 | . | 38.8
CC(=O)c1ccc(C(=O)N(Cc2cccnc2)c2nc3c(C)c(C)ccc3s2)cc1 | / | / | / | / | .[15.4 µM] | /
CCC12CN3CC(C)(CN(C1)C3c1c[nH]c3ccc(OC)cc13)C2=O (configuration not stated) | / | / | / | / | . | /
O=C(N/N=C/c1ccc(OCC(=O)N2CCCCC2)cc1)c1ccccc1O | . | . | . | . | . | .
O=C1/C(=C/c2cccs2)SC(=S)N1c1ccccc1 | . | . | . | . | . | .
Cc1cccc(N2CSC3=C(C#N)C(c4ccc(C)o4)CC(=O)N3C2)c1 (configuration not stated) | ? | . | / | . | / | 11
CCN(c1ncnc2c1cnn2-c1cccc(Cl)c1)C1CCCCC1 | / | / | / | / | . | /
Cn1c(=O)n2n(c1=O)[C@H]1[C@H](O)[C@H]3O[C@@H]3/C(=N/OCc3ccccc3)[C@@H]1CC2 | .[12.9 µM] | / | / | / | / | /
